# Measured values reported in PubChem BioAssay (NCI).
# Compounds without any hit were thinned out: in the full panel of roughly 83,000, 20% have a hit.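 Note: values are percent growth. 100 is the growth of untreated cells, values between 100 and 0 indicate rising inhibition; between -100 and 0 indicates cell death.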 The source made the active and inactive calls. The calls were made as follows: active = growth percent below 10; inactive = the rest.
# System: UO-31 renal
# Assay: NCI-60 one-dose screen, 48 h (100 = growth as untreated, 0 = no growth, -100 = all killed)
# Details: 10 µM unless noted
row,SMILES,growth
1,COc1ccc(-n2cc(-c3ccc(Cl)c(Cl)c3)[nH]c2=O)cc1OC,95% (inactive)
2,CN1CCN(S(=O)(=O)O[C@@H]2C(=O)N(c3cc4c5ccccc5ccc4c4ccccc34)[C@H]2c2ccc(F)cn2)CC1,66.6% (inactive)
3,O=C(O)CCNC1CCCCC1,83.4% (inactive)
4,C#C[C@@]1(O)[C@@H](CO)O[C@@H](n2cc(I)c3c(N)ncnc32)[C@@H]1O,-14.8% (active)
5,COC1=CC2C=C(C3N(c4ccccc4)NC(=O)[C@@H]4CCCN34)C(=O)NC2C=C1 (stereo partly specified),86.9% (inactive)
6,CCCCc1n(Cc2ccc3ccccc3n2)cc[n+]1Cc1ccc2ccccc2c1,69.2% (inactive)
7,CN1CCN(/C=C2\CC(C(=O)NCc3ccc(Cl)cc3Cl)NC2=O)CC1 (stereo unspecified),95% (inactive)
8,O=C1NC(SCc2ccc(F)cc2)=N/C1=C/c1cccc(OCc2ccc(Cl)cc2)c1,-38.2% (active)
9,NS(=O)(=O)c1ccc(-n2ncc(NC(=O)Nc3ccc(S(=O)(=O)Nc4nccs4)cc3)c2-c2ccccc2)cc1,97.5% (inactive)
10,N#CC(C#N)=C1NC(c2ccccc2)=C(c2ccccc2)C(c2ccccc2Cl)=C1C#N,96.8% (inactive)
11,CCOc1ccccc1C(=O)/C=C/c1cc2ccccc2[nH]c1=O,-97.7% (active)
12,Cc1ccc2nc3nc4ccc[nH]c4cc3c2c1,65.8% (inactive)
13,C=C1C(=O)O[C@H]2[C@H]1CC/C(C=Nc1c(N)cc(C(F)(F)F)cc1Br)=C\CC[C@@]1(C)O[C@@H]21,-71.5% (active)
14,NC(N)=NC(N)=Nc1cc2ccccc2c2ccccc12,32.6% (inactive)
15,O=C(Nc1ccc(S(=O)(=O)NC2CCCCCC2)cc1)C(c1ccccc1)S(=O)(=O)c1ccc(F)cc1 (stereo unspecified),-44.2% (active)
16,O=c1[nH]c2ccccc2cc1-c1nc2ccncc2[nH]1,78.4% (inactive)
17,Cc1cccc(C)c1NCc1nnc(-c2ccco2)o1,65.1% (inactive)
18,Cc1ccc(-c2nc(C#N)c(S(=O)(=O)N(C)CCO)o2)cc1,78.4% (inactive)
19,Nc1c(C(=O)Nc2ccccc2Cl)sc2nc3c(cc12)CN(Cc1ccccc1)CC3,99.7% (inactive)

row,SMILES,growth
1,C#Cc1ccccc1NC(=O)c1sc2nc3c(cc2c1N)CCCCCC3,50.1% (inactive)
2,CCOCc1cc(C(C)(C)C)ccc1O,94.5% (inactive)
3,C=C(C)[C@@H]1CC[C@]2(C(=O)OCCOCCOCC[P+](c3ccccc3)(c3ccccc3)c3ccccc3)CC[C@]3(C)[C@H](CC[C@@H]4[C@@]5(C)CC[C@H](OC(=O)C(Cl)Cl)C(C)(C)[C@@H]5CC[C@]43C)[C@@H]12,-45.1% (active)
4,CNCc1cccc2c1OCCOCCOCCN(CCN1CCOCC1)S(=O)(=O)c1ccc(cc1)-c1cnc(N)c(n1)C(=O)N2,55.6% (inactive)
5,Cc1c(Cl)cccc1NC(=O)c1sc2nc3c(cc2c1N)CN(Cc1ccccc1)CC3,58% (inactive)
6,C=C(C)[C@@H]1CC[C@]2(C(=O)NCCCO)CC[C@]3(C)[C@H](CC[C@@H]4[C@@]5(C)CCCNC(C)(C)[C@@H]5CC[C@]43C)[C@@H]12,56.1% (inactive)
7,COc1cc(/C=N/Nc2nc(-c3ccc(F)cc3)c(C#N)c(N3CCOCC3)n2)ccc1O,81.7% (inactive)
8,C=C(C)[C@@H]1CC[C@]2(C(=O)N=C=S)CC[C@]3(C)[C@H](CC[C@@H]4[C@@]5(C)CCC(=O)C(C)(C)[C@@H]5CC[C@]43C)[C@@H]12,34.8% (inactive)
9,CC1CCCN(CCCCCOc2ccc3oc4ccc(Cl)cc4c(=O)c3c2)C1 (stereo unspecified),70.7% (inactive)
10,O=C(Nc1cccc(-c2cccc(F)c2)c1)C1CCN(Cc2cccc3cccnc23)CC1,35.8% (inactive)
11,CC(=O)Nc1ccc2c(c1)Cc1cc(F)ccc1-2,56.8% (inactive)
12,COc1ccc2[nH]c(=O)c(/C=C/C(=O)/C=C/c3ccc(O)c(OC)c3)cc2c1,-70.8% (active)
13,CC1=C/C(=N\N=C2/C=C(C)CC(C)(C)C2)CC(C)(C)C1,83.7% (inactive)
14,NC(=O)c1ccc(C2C3=C(CCCC3=O)OC3=C2C(=O)c2ccccc2C3=O)cc1 (stereo unspecified),90.6% (inactive)
15,N#CC1(C#N)C2=C(CCCC2)NC(c2c(F)cccc2Cl)C1(C#N)C#N (stereo unspecified),70% (inactive)
16,CCCCn1c(=O)c(/C=C/C(=O)/C=C/c2ccc(OC)cc2)cc2cc(Cl)ccc21,62.8% (inactive)
17,CCOC(=O)c1ccc(Nc2ncnc3ccc(NC(=O)c4ccccc4)cc23)cc1,72.6% (inactive)
18,NS(=O)(=O)c1ccc(-n2nc(-c3ccccc3)ccc2=O)cc1,91.9% (inactive)
19,CC(=O)Nc1nc2c(c(N)c1C#N)C(c1cccc(Cl)c1)C1=C(CCCC1=O)N2c1sc2c(c1C#N)CCCC2 (stereo unspecified),37.1% (inactive)

# System: TK-10 renal
# Assay: as above
# Details: 10 µM unless noted
row,SMILES,growth
1,COc1ccc(-n2cc(-c3ccc(Cl)c(Cl)c3)[nH]c2=O)cc1OC,96.6% (inactive)
2,CN1CCN(S(=O)(=O)O[C@@H]2C(=O)N(c3cc4c5ccccc5ccc4c4ccccc34)[C@H]2c2ccc(F)cn2)CC1,94.6% (inactive)
3,O=C(O)CCNC1CCCCC1,118% (inactive)
4,C#C[C@@]1(O)[C@@H](CO)O[C@@H](n2cc(I)c3c(N)ncnc32)[C@@H]1O,23.4% (inactive)
5,COC1=CC2C=C(C3N(c4ccccc4)NC(=O)[C@@H]4CCCN34)C(=O)NC2C=C1 (stereo partly specified),100% (inactive)
6,CCCCc1n(Cc2ccc3ccccc3n2)cc[n+]1Cc1ccc2ccccc2c1,-5.08% (active)
7,CN1CCN(/C=C2\CC(C(=O)NCc3ccc(Cl)cc3Cl)NC2=O)CC1 (stereo unspecified),92.7% (inactive)
8,O=C1NC(SCc2ccc(F)cc2)=N/C1=C/c1cccc(OCc2ccc(Cl)cc2)c1,-5.9% (active)
9,NS(=O)(=O)c1ccc(-n2ncc(NC(=O)Nc3ccc(S(=O)(=O)Nc4nccs4)cc3)c2-c2ccccc2)cc1,95.9% (inactive)
10,N#CC(C#N)=C1NC(c2ccccc2)=C(c2ccccc2)C(c2ccccc2Cl)=C1C#N,80.7% (inactive)
11,CCOc1ccccc1C(=O)/C=C/c1cc2ccccc2[nH]c1=O,15% (inactive)
12,Cc1ccc2nc3nc4ccc[nH]c4cc3c2c1,46.9% (inactive)
13,C=C1C(=O)O[C@H]2[C@H]1CC/C(C=Nc1c(N)cc(C(F)(F)F)cc1Br)=C\CC[C@@]1(C)O[C@@H]21,-27.3% (active)
14,NC(N)=NC(N)=Nc1cc2ccccc2c2ccccc12,20.8% (inactive)
15,O=C(Nc1ccc(S(=O)(=O)NC2CCCCCC2)cc1)C(c1ccccc1)S(=O)(=O)c1ccc(F)cc1 (stereo unspecified),6.92% (active)
16,O=c1[nH]c2ccccc2cc1-c1nc2ccncc2[nH]1,73.8% (inactive)
17,Cc1cccc(C)c1NCc1nnc(-c2ccco2)o1,123% (inactive)
18,Cc1ccc(-c2nc(C#N)c(S(=O)(=O)N(C)CCO)o2)cc1,116% (inactive)
19,Nc1c(C(=O)Nc2ccccc2Cl)sc2nc3c(cc12)CN(Cc1ccccc1)CC3,98.5% (inactive)

row,SMILES,growth
1,C#Cc1ccccc1NC(=O)c1sc2nc3c(cc2c1N)CCCCCC3,63.2% (inactive)
2,CCOCc1cc(C(C)(C)C)ccc1O,93.8% (inactive)
3,C=C(C)[C@@H]1CC[C@]2(C(=O)OCCOCCOCC[P+](c3ccccc3)(c3ccccc3)c3ccccc3)CC[C@]3(C)[C@H](CC[C@@H]4[C@@]5(C)CC[C@H](OC(=O)C(Cl)Cl)C(C)(C)[C@@H]5CC[C@]43C)[C@@H]12,15.7% (inactive)
4,CNCc1cccc2c1OCCOCCOCCN(CCN1CCOCC1)S(=O)(=O)c1ccc(cc1)-c1cnc(N)c(n1)C(=O)N2,43.9% (inactive)
5,Cc1c(Cl)cccc1NC(=O)c1sc2nc3c(cc2c1N)CN(Cc1ccccc1)CC3,75% (inactive)
6,C=C(C)[C@@H]1CC[C@]2(C(=O)NCCCO)CC[C@]3(C)[C@H](CC[C@@H]4[C@@]5(C)CCCNC(C)(C)[C@@H]5CC[C@]43C)[C@@H]12,91.2% (inactive)
7,COc1cc(/C=N/Nc2nc(-c3ccc(F)cc3)c(C#N)c(N3CCOCC3)n2)ccc1O,98.9% (inactive)
8,C=C(C)[C@@H]1CC[C@]2(C(=O)N=C=S)CC[C@]3(C)[C@H](CC[C@@H]4[C@@]5(C)CCC(=O)C(C)(C)[C@@H]5CC[C@]43C)[C@@H]12,42.3% (inactive)
9,CC1CCCN(CCCCCOc2ccc3oc4ccc(Cl)cc4c(=O)c3c2)C1 (stereo unspecified),92% (inactive)
10,O=C(Nc1cccc(-c2cccc(F)c2)c1)C1CCN(Cc2cccc3cccnc23)CC1,60.1% (inactive)
11,CC(=O)Nc1ccc2c(c1)Cc1cc(F)ccc1-2,104% (inactive)
12,COc1ccc2[nH]c(=O)c(/C=C/C(=O)/C=C/c3ccc(O)c(OC)c3)cc2c1,61.1% (inactive)
13,CC1=C/C(=N\N=C2/C=C(C)CC(C)(C)C2)CC(C)(C)C1,95.2% (inactive)
14,NC(=O)c1ccc(C2C3=C(CCCC3=O)OC3=C2C(=O)c2ccccc2C3=O)cc1 (stereo unspecified),98.2% (inactive)
15,N#CC1(C#N)C2=C(CCCC2)NC(c2c(F)cccc2Cl)C1(C#N)C#N (stereo unspecified),99.8% (inactive)
16,CCCCn1c(=O)c(/C=C/C(=O)/C=C/c2ccc(OC)cc2)cc2cc(Cl)ccc21,112% (inactive)
17,CCOC(=O)c1ccc(Nc2ncnc3ccc(NC(=O)c4ccccc4)cc23)cc1,65.4% (inactive)
18,NS(=O)(=O)c1ccc(-n2nc(-c3ccccc3)ccc2=O)cc1,132% (inactive)
19,CC(=O)Nc1nc2c(c(N)c1C#N)C(c1cccc(Cl)c1)C1=C(CCCC1=O)N2c1sc2c(c1C#N)CCCC2 (stereo unspecified),44.5% (inactive)
